Rows were chosen to be rich in hits. Some 12% of all compounds tested hit in one or more screens of this group.
Sfp inh – qHTS Assay for Inhibitors of Bacillus subtilis Sfp phosphopantetheinyl transferase (PPTase); AID 1490, 2009; Biochemical Sfp PPTase activity, qHTS; Potency, µM, for inactives: largest response in the series, negative = inhibition, hits mostly inhibitors; 310,000 tested, 3.5% active;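 also: the enzyme is Sfp with the accession as filed and its product quenches rhodamine fluorescence; 0% = enzyme reaction without inhibitor and -100% = no enzyme wells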
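After 15 min at room temperature with compound, 15 nM Sfp received 5 uM rhodamine-CoA plus 12.5 uM BHQ-2-ybbR (50 mM Hepes pH 7.6, 10 mM MgCl2). Rate came from the fluorescence difference over 30 min, ex 525/em 598 nm.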
Gal4-VP16 FLuc – VP16 counterscreen qHTS for inhibitors of ROR gamma transcriptional activity; 310,000 tested, 3.5% active; Drosophila S2 Gal4-VP16 UAS-luciferase, luminescence, 20 h; Potency, µM (top dose mostly 53.6 µM), for the others: at the top dose activity, negative = inhibition, most hits filed as inhibitors;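 also: Gal4-VP16 expression switched on by copper sulfate through the metallothionein promoter; nearly all actives have a fitted effect of over 50% in size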
PLK1 PBD block – qHTS for Inhibitors of PLK1-PDB (polo-like kinase 1 - polo-box domain): Primary Screen; Serine/threonine-protein kinase PLK1 (Homo sapiens), P53350; Plk1 PBD binding of FITC phosphopeptide, fluorescence polarization; Potency, µM, inactives show max response, negative = inhibition, actives largely listed as inhibitors; 360,000 tested, 2.8% active; AID 720504, 2013; also: series mostly up to about 57 µM; nearly all actives have a fitted effect of over 65% in size
RORgamma inh – qHTS for inhibitors of ROR gamma transcriptional activity. Potency, µM (doses to about 53.6 µM), inactives show at the highest dose activity change, negative = inhibition, most hits filed as inhibitors. 310,000 tested, 5.4% active. Drosophila S2 Gal4-RORgamma UAS-luciferase reporter, 20 h. Nuclear receptor ROR-gamma (Mus musculus), P51450; also: nearly all actives have a fitted effect of over 60% in size
Target sequence (P51450 whole entry, looked up, the tested form may be a part): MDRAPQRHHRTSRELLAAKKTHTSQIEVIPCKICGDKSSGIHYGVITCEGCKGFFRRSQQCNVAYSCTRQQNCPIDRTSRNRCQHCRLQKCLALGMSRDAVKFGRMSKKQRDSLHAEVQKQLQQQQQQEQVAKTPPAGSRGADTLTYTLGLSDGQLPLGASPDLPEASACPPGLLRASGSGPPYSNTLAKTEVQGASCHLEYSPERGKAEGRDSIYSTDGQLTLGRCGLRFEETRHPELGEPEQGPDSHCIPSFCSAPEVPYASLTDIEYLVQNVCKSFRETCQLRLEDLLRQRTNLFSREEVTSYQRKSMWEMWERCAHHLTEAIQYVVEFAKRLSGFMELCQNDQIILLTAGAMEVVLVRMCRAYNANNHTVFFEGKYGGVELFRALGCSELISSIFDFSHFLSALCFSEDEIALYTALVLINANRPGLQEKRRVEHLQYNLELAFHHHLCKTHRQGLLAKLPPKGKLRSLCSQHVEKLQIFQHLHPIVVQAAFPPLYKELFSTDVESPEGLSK
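Luminescence from a UAS-regulated Photinus luciferase reporter in stably transfected Drosophila Schneider cells is measured; decreased signal marks ROR gamma inhibition. Fusion expression is induced by 700 uM copper sulfate for 20 hr.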
ALDH1A1 inh – qHTS Assay for Inhibitors of Aldehyde Dehydrogenase 1 (ALDH1A1); Potency, µM (series often up to 75.3 µM), for inactives: at the top dose activity, negative = inhibition, usual class: inhibitors; 220,000 tested, 7.3% active; Purified ALDH1A1, NADH fluorescence, propionaldehyde substrate; AID 1030, 2008; Aldehyde dehydrogenase 1A1 (Homo sapiens), P00352; active = well fitted inhibition curve with a large enough effect, not every such curve was filed as active; inconclusive = small, poorly fitted or top-dose-only effect, or another doubt; inactive = no such curve, though single readings can be large or run the other way;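 also: plate controls were no enzyme wells and a reference inhibitor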
Active calls of the source: *; [ ] = remark or other dose. Unless noted, calls follow the shape of the dose curve; as a rule, active = well fitted curve in the direction sought with a large enough effect; inconclusive = small, poorly fitted or top-dose-only effect, or another doubt; inactive = no such curve, though single readings can be large; an effect the other way counts as inactive or inconclusive. Unless noted, % is scaled to controls: 0 for no effect and ±100 for the full control effect; potency is read from the fitted curve at half-maximal effect.

What do the screens show for `Cc1noc(C)c1C(=O)N1CCC2(CC1)CN(Cc1cc(C(F)(F)F)cc(C(F)(F)F)c1)C2`?
Sfp inh: 17%; Gal4-VP16 FLuc: -1%; RORgamma inh: 25%; ALDH1A1 inh: 1%

What do the screens show for `CC(C)C1C(=O)N(Cc2cn(CCC3OCCO3)nn2)CCS(=O)(=O)N1Cc1ccc(-c2ccc(F)cc2Cl)cc1` (stereo unspecified)?
PLK1 PBD block: 0%

Results for C[C@H](NC(=O)c1nc[nH]c1C(=O)NC(c1ccccc1)c1ccccc1)C(=O)OCc1ccccc1 ?
Sfp inh: 4%; Gal4-VP16 FLuc: 35µM*; PLK1 PBD block: -12%; RORgamma inh: inconclusive

Results for CN1CCN(c2ncc3nc(-c4cccc(C#N)c4)c(=O)n(CCC#N)c3n2)CC1 ?
Sfp inh: 9%; Gal4-VP16 FLuc: -10%; RORgamma inh: -4%; ALDH1A1 inh: inconclusive

How did O=C(COC(=O)c1c2c(nc3ccccc13)/C(=C/c1ccco1)CC2)NC1CCCC1 do in these assays?
Sfp inh: 50µM*; Gal4-VP16 FLuc: 0%; PLK1 PBD block: inconclusive; RORgamma inh: -26%; ALDH1A1 inh: inconclusive

Results for CC(=O)c1sc(NC(=O)CCS(=O)(=O)c2ccc(F)cc2)nc1C ?
PLK1 PBD block: -15%

How did c1ccc(CCN(Cc2ccccc2)C2CCN(C3CCCC3)CC2)cc1 do in these assays?
Sfp inh: 50µM*; Gal4-VP16 FLuc: -17%; PLK1 PBD block: -9%; RORgamma inh: 19%; ALDH1A1 inh: 40µM*

Results for O=C(Nc1ccc(Cl)cc1)NC1CCCCC1 ?
Sfp inh: 31%; Gal4-VP16 FLuc: inconclusive; PLK1 PBD block: 0%; RORgamma inh: 13%; ALDH1A1 inh: 20%

What do the screens show for `CCc1ccc(N(C)S(=O)(=O)c2ccc3[nH]cc(C(=O)NCCN4CCOCC4)c(=O)c3c2)cc1`?
Sfp inh: 3%; Gal4-VP16 FLuc: -15%; PLK1 PBD block: -5%; RORgamma inh: 6%; ALDH1A1 inh: 22µM*

What do the screens show for `COCCN1Cc2cc3cc(C)ccc3nc2SC1=Nc1cccc(OC)c1`?
Sfp inh: -19%; Gal4-VP16 FLuc: 2%; PLK1 PBD block: -8%; RORgamma inh: 1%; ALDH1A1 inh: inconclusive

Results for CCCCC1(C)OC(=O)C(=Cc2c[nH]c3ccccc23)C(=O)O1 (stereo unspecified) ?
Sfp inh: 7%; Gal4-VP16 FLuc: 28%; PLK1 PBD block: 3%; RORgamma inh: 8%; ALDH1A1 inh: -12%

What do the screens show for `Cc1cc(C)nc(/N=C(\N)Nc2ccccc2-c2ccccc2)n1`?
Sfp inh: 1%; Gal4-VP16 FLuc: 13µM*; PLK1 PBD block: -11%; RORgamma inh: inconclusive; ALDH1A1 inh: 8%

What do the screens show for `Cc1cccc(NC(=O)C(=O)NCC2CCCN2S(=O)(=O)c2cccs2)c1` (stereo unspecified)?
PLK1 PBD block: 5%

Results for COCc1cc(CN2CCCC(C(=O)Nc3ccc(-c4ccco4)cc3)C2)ccc1OC (stereo unspecified) ?
Sfp inh: 50µM*; Gal4-VP16 FLuc: 5%; PLK1 PBD block: -10%; RORgamma inh: 9%

How did COc1ccc(Oc2nc(-c3ccccn3)ncc2OC)cc1 do in these assays?
Sfp inh: -18%; Gal4-VP16 FLuc: -20%; PLK1 PBD block: -19%; RORgamma inh: 7.1µM*; ALDH1A1 inh: inconclusive

How did CC(C)NC(=S)N/N=C/c1c[nH]c2ccccc12 do in these assays?
Sfp inh: 12%; Gal4-VP16 FLuc: 1.4µM*; PLK1 PBD block: 7%; RORgamma inh: 3.5µM*; ALDH1A1 inh: 12%

What do the screens show for `S=c1[nH]cnc2sc(Nc3ccccc3)nc12`?
Sfp inh: 2.2µM*; Gal4-VP16 FLuc: 2.5µM*; PLK1 PBD block: -28%; RORgamma inh: 1µM*; ALDH1A1 inh: 11%

How did CCCc1c(Cc2cccc(F)c2)ncn1Cc1cccc(-c2ccccc2)c1 do in these assays?
PLK1 PBD block: -16%

What do the screens show for `CCc1cc(SC#N)cc(C)c1N`?
Sfp inh: 1%; Gal4-VP16 FLuc: -13%; PLK1 PBD block: inconclusive; RORgamma inh: -10%; ALDH1A1 inh: inconclusive

What do the screens show for `Cc1noc(C)c1-c1ccc2ncnc(NCc3cccc(C(F)(F)F)c3)c2c1`?
Sfp inh: 7%; Gal4-VP16 FLuc: 13µM*; RORgamma inh: -16%

How did CCCCC#CC1C=CC(Oc2cc(OC)c(OC)c(OC)c2)C(CO)O1 (stereo unspecified) do in these assays?
Sfp inh: 0%; Gal4-VP16 FLuc: -8%[10 µM]; RORgamma inh: 18%[10 µM]; ALDH1A1 inh: -14%[13.5 µM]

Results for CCCCc1c(C)nn(-c2nnc3c4ccccc4n(C)c3n2)c1C ?
Sfp inh: 7%; Gal4-VP16 FLuc: 7.1µM*; PLK1 PBD block: -3%; RORgamma inh: 0.79µM*; ALDH1A1 inh: inconclusive

How did Cc1ccc2c(C(=O)CN3CCSCC3)c(C)[nH]c2c1 do in these assays?
Sfp inh: 7%; Gal4-VP16 FLuc: -8%; PLK1 PBD block: 19µM*; RORgamma inh: 0%; ALDH1A1 inh: inconclusive

Results for CCCSc1nc(N2CCOCC2)c2c(c1C#N)CCCC2 ?
Sfp inh: -21%; Gal4-VP16 FLuc: -3%; PLK1 PBD block: -4%; RORgamma inh: -1%; ALDH1A1 inh: 14µM*

What do the screens show for `O=C(CCNS(=O)(=O)c1cccc2nsnc12)Nc1ccc2c(c1)OCCO2`?
Sfp inh: 14%; Gal4-VP16 FLuc: 0%; PLK1 PBD block: -4%; RORgamma inh: 11%; ALDH1A1 inh: -3%

What do the screens show for `CN(Cc1ccncc1)C1CC(=O)N(c2ccc(F)cc2)C1=O` (stereo unspecified)?
Sfp inh: 2%; Gal4-VP16 FLuc: 3%[10 µM]; PLK1 PBD block: -9%; RORgamma inh: 7%; ALDH1A1 inh: 18µM*

Results for CC(=O)Nc1ccc(S(=O)(=O)N(C)Cc2ccccc2)cc1 ?
Sfp inh: 13%; Gal4-VP16 FLuc: 25%; PLK1 PBD block: 1%; RORgamma inh: inconclusive; ALDH1A1 inh: -7%

How did O=C(CSCSCC(=O)Nc1ccc2c(c1)OCO2)Nc1ccc2c(c1)OCO2 do in these assays?
Sfp inh: 9%; Gal4-VP16 FLuc: 2%; PLK1 PBD block: -15%; RORgamma inh: inconclusive; ALDH1A1 inh: inconclusive

What do the screens show for `CCOC(=O)CSC(=S)NC(=O)c1ccc(OC)cc1`?
Sfp inh: -12%; Gal4-VP16 FLuc: 17%; PLK1 PBD block: 3µM*; RORgamma inh: -10%; ALDH1A1 inh: inconclusive
